Experimental data taken from ChEMBL document CHEMBL1961873, “Compounds: GSK PKIS; Assays: Nanosyn kinase panel” (2012).

These molecules were tested on Platelet-derived growth factor receptor alpha (Homo sapiens), P16234 [D842V]. Details: at 0.1 µM.
Platelet-derived growth factor receptor alpha (Homo sapiens), P16234 [D842V], sequence (P16234 whole entry D842V): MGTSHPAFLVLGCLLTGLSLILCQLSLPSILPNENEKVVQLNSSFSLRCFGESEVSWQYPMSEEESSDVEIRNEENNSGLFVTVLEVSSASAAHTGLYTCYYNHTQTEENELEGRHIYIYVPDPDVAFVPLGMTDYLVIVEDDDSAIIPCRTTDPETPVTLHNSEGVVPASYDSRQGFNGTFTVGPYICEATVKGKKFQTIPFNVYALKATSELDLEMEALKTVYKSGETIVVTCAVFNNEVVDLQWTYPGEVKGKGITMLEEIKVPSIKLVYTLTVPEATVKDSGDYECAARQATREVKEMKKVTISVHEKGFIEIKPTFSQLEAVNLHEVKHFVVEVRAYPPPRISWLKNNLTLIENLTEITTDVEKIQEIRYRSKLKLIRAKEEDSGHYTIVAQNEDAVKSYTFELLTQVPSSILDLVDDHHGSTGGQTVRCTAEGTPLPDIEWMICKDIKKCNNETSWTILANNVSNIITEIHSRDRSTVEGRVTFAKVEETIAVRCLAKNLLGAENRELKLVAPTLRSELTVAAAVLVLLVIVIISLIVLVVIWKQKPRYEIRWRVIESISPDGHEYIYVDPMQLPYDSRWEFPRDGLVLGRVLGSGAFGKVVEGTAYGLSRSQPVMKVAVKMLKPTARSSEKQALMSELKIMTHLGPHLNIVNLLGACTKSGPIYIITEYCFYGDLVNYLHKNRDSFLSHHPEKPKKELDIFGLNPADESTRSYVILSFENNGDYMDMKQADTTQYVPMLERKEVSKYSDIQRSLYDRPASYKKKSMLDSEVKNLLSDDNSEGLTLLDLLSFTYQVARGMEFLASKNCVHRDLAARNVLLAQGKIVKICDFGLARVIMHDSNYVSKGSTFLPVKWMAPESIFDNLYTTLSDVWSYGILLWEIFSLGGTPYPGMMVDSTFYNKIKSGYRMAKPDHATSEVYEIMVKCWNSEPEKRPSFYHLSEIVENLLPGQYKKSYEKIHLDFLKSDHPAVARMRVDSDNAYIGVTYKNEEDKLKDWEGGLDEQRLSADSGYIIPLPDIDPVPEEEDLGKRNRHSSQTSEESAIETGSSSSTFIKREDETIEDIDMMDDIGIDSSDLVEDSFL

SMILES	inhibition [%]
CCC(=O)Nc1ccc(C)c(-c2ccc(C(=O)NCC3CC3)cc2)c1	2.61
CN(C)CCOc1ccc(-c2cc(-c3ccc4c(c3)CCC4=NO)c(-c3ccncc3)o2)cc1	0.21
c1ccc(-c2n[nH]cc2-c2ccnc(-c3ccc(OCCN4CCOCC4)cc3)c2)nc1	18.6
COc1cccc(/C=N/Nc2ncnc3c2cnn3-c2cccc(OC)c2)c1	2.84
NCc1ccc(-n2c(-c3nonc3N)nc3cnccc32)cc1	9
Cc1ccc(C(=O)NC2CCC2)cc1-c1ccc(C(=O)NCC2CC2)cc1	3.52
COc1cc(Nc2ncc3c(C)nc(-c4cccc(Oc5ccccc5)c4)n3n2)cc(OC)c1OC	2.21
Fc1ccc(-c2ncn(C3CCNCC3)c2-c2ccnc(Oc3ccc(F)c(F)c3)n2)cc1	2.91
COC(=O)Nc1nc2ccc(Sc3ccc(NC(=O)Nc4cc(C(F)(F)F)ccc4F)cc3)cc2[nH]1	0.97
NC(=O)c1cc(-c2ccc(F)cc2)cc(-c2ccncc2)c1N	1.68
CN(C)CCCNc1nccc(-c2c(-c3ccc(F)cc3)nn3cc(C(F)(F)F)ccc23)n1	3.3
CCc1nccc2c1nc(-c1nonc1N)n2CC	2.48
COc1ccc(-c2ccc3c(NC(=O)C4CC4)n[nH]c3n2)cc1	1.56
O=C1Nc2ccc(I)cc2C1=Cc1cc(Br)c(O)c(Br)c1	2.93
O=C(Nc1n[nH]c2nc(-c3ccc(O)cc3)c(Br)cc12)C1CC1	12.8
CS(=O)(=O)CCNCc1cc(-c2cc3c(Nc4ccc(OCc5cccc(F)c5)c(Cl)c4)ncnc3s2)cs1	2.14
